Several values for one entry are separate records, joined by “and”; a condition that tells them apart may be missing. Equal values may be shown once. The whole screen tested about 100,000 compounds, of which about 930 (0.93%) were called active. Rule as the data show it: active = inhibition mostly above about 56% (no sharp cut-off); inactive = mostly below about 77%. For the sample, actives were picked, then their nearest neighbours and some compounds at random. More than one record can exist for a structure, and the calls need not agree.
target: Salicylate synthase (Mycobacterium tuberculosis (strain CDC 1551 / Oshkosh)) (UniProt P9WFX0); experiment: MbtI salicylate synthase inhibitors, primary screen, biochemical, fluorescence intensity (AID 493033); conditions: purified MbtI enzyme, fluorescence intensity read-out, stronger effect = higher value, concentration not given here
Sequence (P9WFX0 whole entry, looked up): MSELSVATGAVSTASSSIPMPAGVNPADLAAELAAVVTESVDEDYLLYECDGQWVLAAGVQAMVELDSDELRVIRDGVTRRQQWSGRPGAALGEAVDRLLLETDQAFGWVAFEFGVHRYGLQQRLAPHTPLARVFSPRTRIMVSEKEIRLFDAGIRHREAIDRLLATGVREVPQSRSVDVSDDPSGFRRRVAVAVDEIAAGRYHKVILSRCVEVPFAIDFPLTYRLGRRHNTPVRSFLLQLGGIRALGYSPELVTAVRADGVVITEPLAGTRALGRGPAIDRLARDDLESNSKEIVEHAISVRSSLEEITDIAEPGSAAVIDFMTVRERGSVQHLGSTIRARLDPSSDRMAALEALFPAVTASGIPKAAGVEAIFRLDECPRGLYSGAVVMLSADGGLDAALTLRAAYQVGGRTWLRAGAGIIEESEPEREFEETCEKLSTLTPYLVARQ

| SMILES | inhibition |
| --- | --- |
| CC(C)c1n[nH]c(=S)n1N | 96.5% (active) |
| S=c1[nH]nc(NCCc2ccccc2)s1 | 86.7% (inactive) |
| CC(=O)NC(c1ccccc1)c1ccc2cccnc2c1O (configuration not stated) | -4.35% (inactive) |
| NC(=O)c1nnc(Cc2ccc(Cl)cc2)o1 | -6.1% (inactive) |
| CC(C)Sc1n[nH]c(=S)n1N | 98.2% (active) |
| Cn1ncc2c(NCc3cccnc3)ncnc21 | 0.9% (inactive) |
| O=C(/C=C\c1cn(-c2ccccc2)nc1-c1cccs1)N1CCOCC1 | -50.8% (inactive) |
| CCOC(=O)c1c(-n2cnnn2)sc(C)c1C | 589% [above what the read-out allows, likely interference] (inactive) |
| CCc1c(C)sc2nc(CC(=O)N3CCOCC3)[nH]c(=O)c12 | -33.3% (inactive) |
| c1ccc(OCc2nc(-c3ccccn3)n[nH]2)cc1 | 4.2% (inactive) |
| Cc1ccc(NC(=S)Nc2ccc(C)cc2)cc1 | 56.7% (active) |
| O=C(O)CCCN1C(=O)/C(=C2\SC(=S)N(CCCC(=O)O)C2=O)SC1=S | 88.5% (active) |
| COc1cccc(C(=O)Nc2ccc(N3CCCC3)cc2)c1 | -7% (inactive) |
| Cc1nc2cccc[n+]2c(-c2ccccc2)c1C | -10.6% (inactive) |
| O=C1CN(C(=O)C2COc3ccccc3O2)c2ccccc2N1 (configuration not stated) | -23.2% (inactive) |
| CCOC(=O)c1c(N)sc2c1CCCS2 | 70.4% (active) |
| Cc1cc(C)nc(NNC(=S)Nc2ccc(S(=O)(=O)N3CCOCC3)cc2)n1 | 54.5% (inactive) |
| COC(=O)c1ccc(C(=O)Nc2cc(Cl)ccc2Cl)cc1N | -179% (inactive) |
| COc1cc(Br)c(CC(=O)N2CCOCC2)cc1OC | -8.25% (inactive) |
| CCOc1ccc2c(c1)sc1nc(=O)n(-c3ccccc3)c(=O)n12 | 3.85% (inactive) |
| Cc1noc(C)c1COc1ccc(C(=O)OCCN2C(=O)c3ccccc3C2=O)cc1 | -17.5% (inactive) |
| COc1cc(C#N)ccc1Oc1nc(CN2CCOCC2)nc2scc(-c3cccs3)c12 | 18.1% (inactive) |
| N#CCCn1cnc2ccccc21 | -6.55% (inactive) |

| SMILES | inhibition |
| --- | --- |
| COc1ccc(-c2nn(-c3ccccc3)cc2/C=C\C(=O)N(C)C)cc1 | -4.25% (inactive) |
| O=C(CSc1ccc(Br)cc1)c1ccco1 | 55.8% (active) |
| O=C(CCCn1c(=O)oc2ccccc21)Nc1cccnc1 | -8.05% (inactive) |
| COc1ccc(OC)c(NC(=O)CCN2CCC(C)CC2)c1 | -19.2% (inactive) |
| CCCCSC1=NC(C)(C)Nc2ccccc21 | -13.3% (inactive) |
| COc1ccc(Cc2nnc(SC)[nH]c2=O)cc1 | 10.6% (inactive) |
| Cc1[nH]c(=O)[nH]c(=O)c1NC(=O)CSc1nc2c(C)cccc2cc1C#N | -1.15% (inactive) |
| CCCc1cc(=O)[nH]c(SCc2ccc(C#N)cc2)n1 | -3.9% (inactive) |
| O=C(OCC(=O)C12CC3CC(CC(C3)C1)C2)c1cccs1 | 13.6% (inactive) |
| O=C(c1ccco1)N1CCCCCCC1 | -14.8% (inactive) |
| Cc1cc(C)n(CCCN)n1 | -3.05% (inactive) |
| O=C1C=CC(=O)N1Cc1ccc(Cl)cc1 | 71.7% (active) |
| O=C(CCC(=O)N1CCCCc2ccccc21)NC1CCCC1 | -4.6% (inactive) |
| CC(OC(=O)c1ccccc1NS(=O)(=O)c1ccc2[nH]c(=O)[nH]c2c1)C(=O)N1CCCCC1 (configuration not stated) | -42.9% (inactive) |
| O=C1CSC2=NC3=C(CCCC3=C3SCCCS3)C(c3ccccc3)N12 (configuration not stated) | -4.55% (inactive) |
| CCOC(=O)c1oc2ccccc2c1CN1c2cccc3cccc(c23)S1(=O)=O | -5.65% (inactive) |
| N#Cc1ccc(NC(=O)CSc2ncn[nH]2)cc1 | 15.7% (inactive) |
| CNC(=O)c1cc2c(n(-c3ccccc3)c1=O)CC(C)(C)CC2=O | 72.9% (inactive) |
| NCCCN1Cc2ccccc2C1 | 1.3% (inactive) |
| O=C(NCCCN1CCCC1)C1CCN(c2nc3ccccc3n3cccc23)CC1 | -7.35% (inactive) |
| COc1ccc(-c2nnc(SCC(=O)NC3CCCc4ccccc43)o2)cc1OC (configuration not stated) | -3.65% (inactive) |
| CN(C)c1ccc(-c2ncnn2-c2ccccc2)cc1 | -9.6% (inactive) |
| Nn1c(SCC(=O)Nc2ccc(S(=O)(=O)N3CCCC3)cc2)nnc1-c1ccccc1 | 87.7% (active) |

| SMILES | inhibition |
| --- | --- |
| Cc1ccc(Cl)cc1N1CCN(C(=O)/C=C/c2ccc(S(=O)(=O)NCc3ccco3)cc2)CC1 | 5.7% (inactive) |
| Cc1csc(/C(C#N)=N/OC(=O)c2ccco2)n1 | 6.4% (inactive) |
| COCCNc1oc(COc2ccc(Br)cc2)nc1C#N | -15% (inactive) |
| N#C/C(=C\c1cc2ccccc2nc1N1CCOCC1)C(=O)Nc1ccc2c(c1)OCCO2 | 12% (inactive) |
| CCCCNC(=O)c1cccc(OC)c1 | -2.5% (inactive) |
| COc1ccc(CC(=O)Nc2ccccc2)cc1 | -14.4% (inactive) |
| O=C(C1CCNCC1)N1CCCCC1 | 6.4% (inactive) |
| CCn1c(O)c(/C=N/N=C2/C(=O)N(C)c3ccccc32)c(=O)n(CC)c1=S | 7.05% (inactive) |
| S=c1ccc2ccccc2[nH]1 | 82.2% (active) |
| CC1CC(=O)Nc2ccccc2N1C(=O)CSc1ccccn1 (configuration not stated) | -3.2% (inactive) |
| CNCC(=O)Nc1ccc(OC)cc1 | -7.3% (inactive) |
| S=c1[nH]nc(COc2ccccc2)o1 | 64% (active) and 19.4% (inactive) |
| c1ccc(Nc2nncs2)cc1 | 12.9% (inactive) |
| CCc1ccc(N(C(C)=O)c2nc(CSc3nnc4n3CCCCC4)cs2)cc1 | -11.7% (inactive) |
| O=C(CNCc1ccc2c(c1)OCO2)NCc1ccc2c(c1)OCO2 | 7.9% (inactive) |
| CC(C)(C)c1ccc(CSc2nc3c(c(=O)[nH]2)CCC3)cc1 | 81.7% (active) |
| COc1ccc(-c2nc(CS(=O)(=O)c3ccc(F)cc3)no2)cc1OC | -17% (inactive) |
| Cc1ccc(C(=O)CN(C)C2CCCCC2)cc1 | 12.6% (inactive) |
| CCSc1nnc(SCC(=O)N2CC(=O)Nc3ccccc32)s1 | 12.2% (inactive) |
| CC(C)CN1C(=O)C=CC1=O | 80.8% (active) |
| CC1(C)Oc2ccccc2C2CC(c3ccccc3)=NN21 (configuration not stated) | 10.8% (inactive) |

Source: PubChem BioAssay AID493033 (ICCB-Longwood Screening Facility, Harvard Medical School, 2011)
